Bioassay records (PubChem)
Pf Dd2 growth – blocks in vitro growth of P. falciparum Dd2 | P. falciparum Dd2 growth, SYBR Green, 72 h | Potency, µM (top dose mostly 28.9 µM), actives largely listed as inhibitors | 4.3% of 120,000 active | AID 1347417; active means well fitted inhibition curve with a large enough effect; further: nearly all actives have a fitted effect of over 65% in size
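Readout: SYBR Green fluorescence, 485 nm excitation, 535 nm emission, after ~16 h lysis at 37C. Before that, Dd2-infected red cells (2.5% hematocrit) grew 72 h with compound, 29 uM top final concentration.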
Hits are given with their value; i = inactive; [ ] = remark or other dose. Only a selection was taken, and hits are over-represented in it overall.

SMILES	Pf Dd2 growth
CN1Cc2c(cc(N3CCOCC3)nc2-c2cnn(C)c2)C1=O	i
CC(C)CCN(C1CCOCC1)C1CCN(S(=O)(=O)c2cccnc2)CC1	10µM
C=CCNC(=O)C(NC(=O)c1ccc2c(c1)OCO2)C1CCN(C(=O)c2cccc(F)c2)CC1 (stereo not given)	i
O=C1CCN(C(=O)c2ccccc2)CCCC(C(=O)NCC2CC2)CCN1 (stereo not given)	i
CNC(=O)c1ccc2c(c1)C1(CCN(CC3CC3)C1)CN2Cc1ccccc1 (stereo not given)	i
Cc1ccccc1CC(=O)N1CC[C@@H]2CN(S(C)(=O)=O)[C@@H]2C1	i
COc1ccccc1NC(=O)Nc1ccc(-c2nnc3n2CCCC3)cc1	4µM
Cn1c([C@H]2CCN(Cc3ccccc3)C2)nc2ccccc21	i
CCCC1=Nc2cc(C(=O)NCCc3ccc(OC)c(OC)c3)ccc2Sc2ccc(C)cc21	10µM
O=C(C1CCCC1)N1CCC2(CC1)CC(Cc1ccccc1)=NO2	i
COCC1CN(C(=O)COc2ccccc2)CC12CCNCC2 (stereo not given)	i
COc1ccc([C@@H]2CN(c3ncccc3C#N)C[C@H]2NC(C)=O)cc1	i
CCOc1ccc(C(=O)NCCSc2c(C)[nH]c3ccccc23)cc1OCC	i
CN(Cc1cccnc1)c1nc2c(c(=O)[nH]1)CCN(Cc1cccc(F)c1)CC2	i[5.79 µM]
O=C(Nc1ccc2oc(-c3cccc4c(Br)cccc34)nc2c1)c1cccc(Cl)c1	i
CCc1nn(-c2ccc(OC)cc2)c(Oc2ccccc2F)c1CCC(=O)NC(C)C	7.9µM
O=C(NCc1ccc2c(c1)CCN2C(=O)c1ccccc1)c1ccc(Br)o1	i
CN1c2cc(C(N)=O)ccc2C(=O)N2CCCCCC21 (stereo not given)	i
CCc1ccc2oc(C(=O)Nc3cccc(Cl)c3C)cc(=O)c2c1	i
Cc1ccc(CN2CCN(C(=O)C3Cn4cccc4C(=O)N3C)CC2)cc1 (stereo not given)	i
CCN1CCN(c2ccc(-c3nc(CCCc4ccccc4)no3)cn2)CC1	10µM
CCN1C(=O)C2CC3(CCN(C(=O)CC(C)C)CC3)CN2C1=O (stereo not given)	i
COc1ccc(CN2Cc3[nH]cnc3C[C@H]2C(=O)NCc2ccc(Cl)cc2)c2ccccc12	i
COc1cc2c(cc1OC)C(CNC(=O)C1CCCC1)N(C(=O)Nc1cccc(C)c1)CC2 (stereo not given)	11µM
O=C(c1ccccn1)N1CCC(N2CCNC2=O)CC1	i
SMILES	Pf Dd2 growth
CC1(C(=O)NCCCc2ccccc2)CCCCC(=O)N1 (stereo not given)	i
CC1=C(C(N)=O)C(c2ccc(C(C)C)cc2)n2nc(SCc3ccccc3F)nc2N1 (stereo not given)	i
COc1ccc(OC)c(CN2CC(Oc3ccccc3C(=O)NCc3ccccc3)C2)c1	1.8µM
Cn1cnnc1CC1CCCN(C(=O)c2ccccc2)C1 (stereo not given)	i
CC(=O)c1cccc(Nc2c3c(nc4nc(-c5cccs5)nn24)CCCC3)c1	11.2µM
COc1c(C)cccc1C(=O)N1CCC2(CC1)CNC(C(=O)O)C2 (stereo not given)	i
COc1ccccc1OC1(C(=O)O)CCN(C(=O)C2CC23CCC3)CC1 (stereo not given)	i
CC(=O)N1CC2(CCCN2C2COC2)Cc2ccccc21 (stereo not given)	i
COCCNc1ncccc1-c1noc([C@@H]2CCCN2Cc2ccncc2)n1	i
COc1cccc(C(=O)N2CCC(C(NC(=O)c3ccccc3)C(=O)NCc3ccco3)CC2)c1 (stereo not given)	8.9µM
c1ccc(Cc2nnc([C@H]3CCN(Cc4ccncc4)C3)o2)cc1	i
Cc1ccc(NC(=O)C2CCCN2S(=O)(=O)c2cccc3nsnc23)c(C)c1 (stereo not given)	i
CC(C)=CC(=O)N1CC[C@H](NC(=O)Nc2ccc(F)cc2F)[C@H]1C(=O)N[C@H](Cc1ccccc1)C(N)=O	i
Cc1ccc(NC(=O)Cn2cc(C(=O)C3CC3)c3ccccc32)cc1C	i[5.79 µM]
CCCNC(=O)CC1COc2ccc(C(=O)NCCOC)cc2N1C (stereo not given)	i
CNC(=O)[C@@H]1CN(C(=O)c2ccc(Cl)cc2)C[C@H]1CO	i
C=Cc1ccc(CSc2nc(-c3ccccc3C)nc3c2Cc2c(CO)cnc(C)c2O3)cc1	5.6µM
CC(C)c1noc(-c2cn(C3CCN(C(=O)c4cccc5[nH]ccc45)CC3)nn2)n1	i
Oc1ccccc1-c1cc(C2=CCOCC2)c2cncn2c1	1.3µM
O=C(c1cccnc1)N1CC2CC(C1)[C@H]1CCCC(=O)N1C2 (stereo not given in full)	i
Fc1cccc(-c2cnc(Nc3ccc(N4CCOCC4)cc3)c3c2CCO3)c1	i
CCOC(=O)c1sc(N2C(=O)c3oc4cc(C)c(C)cc4c(=O)c3C2c2cccc(O)c2)nc1C (stereo not given)	i
O=C(NC[C@H]1OC[C@@H](NC2CCCCC2)[C@@H]1O)c1cccs1	i
O=C(NC1CCN(c2cc(C(F)(F)F)ncn2)CC1)c1ccc(F)cc1Cl	i
CNC(=O)[C@@H](Cc1ccccc1)N1CCC[C@H]1C(=O)N1CCOCC1	i
SMILES	Pf Dd2 growth
COc1ccc(C2NC(=O)NC(C)=C2C(=O)Nc2ccccc2)cc1OC (stereo not given)	i
Cn1cnc(S(=O)(=O)N2CCCCC2c2nc(-c3ccncc3)n[nH]2)c1 (stereo not given)	i
CCc1ccc(C2C(C(=O)Nc3ccccc3OC)=C(C)Nc3c(C(=O)Nc4ccc(C)cc4)cnn32)cc1 (stereo not given)	11µM
CC(C)N1C[C@@H]2OCC(=O)N(CC3CC3)[C@@H]2C1	i
c1ccc(-c2ccc(CNCc3cccs3)o2)cc1	i
O=C(c1ccccc1F)N1CCC2(C1)C(=NC1CCCCC1)NC(=O)N2c1cc(F)cc(F)c1 (stereo not given)	i
Cc1nnc(N2CCCC(C(=O)NCc3ccccc3F)C2)c2nn(-c3ccc(Cl)cc3)c(C)c12 (stereo not given)	i
CCCOC(=O)N1CCCC2(CCC(=O)N(Cc3ccccc3)C2)C1 (stereo not given)	i
O=C(c1cc2ccc3cccnc3c2[nH]1)N1CCN(c2cccc(C(F)(F)F)c2)CC1	i
COc1ccc(-c2nc(-c3ccccc3)c(-c3ccccc3)[nH]2)cc1Br	i
CS(=O)(=O)N1CCCN(C(=O)c2ccncc2)CCNC(=O)CC1c1ccccc1 (stereo not given)	i
O=C(c1ccc2c(c1)OCO2)N1CCC2(CC1)NC(=O)N(c1ccc(F)cc1)N2	i
O=C(c1ccc2c(c1)OCO2)N1CCC2(CC1)N=C(c1ccc(Br)cc1)NO2	i
Cc1nc2ncnn2c(C)c1CCC(=O)NCC1CCOc2ccccc2C1 (stereo not given)	i
Cc1ccc(C(=O)N2CC(C(=O)N(C)C)C3(CCOCC3)C2)c(C)c1 (stereo not given)	i
COc1ccc(C(=O)c2cn(Cc3ccccc3OC)c3cc4c(cc3c2=O)OCO4)cc1	i
CCOc1cccc(-c2noc(-c3nnn4c3COC(c3ccc(Cl)cc3)C4)n2)c1 (stereo not given)	i
NC(=O)Cc1c[nH]c2ncc(-c3ccc(F)cc3)cc12	i
CN(C)c1ccc(NC(=O)Cn2nc3n(c2=O)CCCC3)cc1	i
CCC(C)C(=O)Nc1c(C(=O)OC)n(CC2CCCO2)c2ncc(NC(C)CO)cc12 (stereo not given)	i
Cc1cccc(C(=O)N2CC(c3nnc(-c4ccncc4)o3)C3(CCOCC3)C2)c1 (stereo not given)	i
COCc1cc(CNC(=O)C2(Oc3ccc(Cl)cc3)CCNCC2)[nH]n1	i
CCCn1ccnc1CN1CCCC12CCN(c1ccc(C(F)(F)F)cn1)CC2	11µM
CC(C)c1ccc(CC(=O)N2CCCc3ncc(C(=O)Nc4ccccc4)cc32)cc1	i
CCCNC(=O)N1Cc2ccccc2OC2(CCN(C)CC2)C1	i
